# Measurements published in the supplement of paper PMC6411743.
# ± gives the standard deviation of the averaged measurements. Targets with the largest changes are over-represented here; the source holds about 5,400 in all.
# Compound: Nc1nc2c(ncn2[C@@H]2O[C@H](COP(=O)(O)OP(=O)(O)OP(=O)(O)O)[C@@H](O)[C@H]2O)c(=O)[nH]1 [guanosine triphosphate]
# Assay: NP40-soluble protein abundance relative to vehicle (solubility fold change) (ratio); higher = more soluble protein in presence of GTP
# Summary of the method: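 Across three independent experiments, values are fold changes against the detergent-processed vehicle for each replicate, based on vsn-normalised intensities. The samples were Jurkat crude lysate treated with eight concentrations (0.1 to 10 mM) for 10 min at room temperature and then 3 min at 37 °C. Lysate was solubilised with 0.8% NP40 and benzonase, ultracentrifuged, and the supernatant analysed by TMT-labelled LC-MS/MS.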
# Chain of UniProt Q9BVP2 (Q9BVP2 whole entry): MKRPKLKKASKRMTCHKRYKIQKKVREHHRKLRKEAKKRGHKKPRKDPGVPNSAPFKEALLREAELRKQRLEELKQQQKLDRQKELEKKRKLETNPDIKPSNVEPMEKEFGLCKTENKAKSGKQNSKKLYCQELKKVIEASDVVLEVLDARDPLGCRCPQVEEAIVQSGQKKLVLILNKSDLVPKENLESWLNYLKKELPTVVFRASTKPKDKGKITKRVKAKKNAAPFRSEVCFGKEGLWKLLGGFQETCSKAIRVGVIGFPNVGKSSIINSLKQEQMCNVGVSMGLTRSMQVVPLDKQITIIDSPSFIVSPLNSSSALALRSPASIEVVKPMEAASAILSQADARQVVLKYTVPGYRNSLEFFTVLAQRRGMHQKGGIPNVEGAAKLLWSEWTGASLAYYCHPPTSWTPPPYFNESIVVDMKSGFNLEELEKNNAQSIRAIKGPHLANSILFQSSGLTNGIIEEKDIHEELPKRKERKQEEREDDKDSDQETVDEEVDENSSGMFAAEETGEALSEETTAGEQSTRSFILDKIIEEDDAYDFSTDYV
# Chain of UniProt Q9UBD5 (Q9UBD5 whole entry): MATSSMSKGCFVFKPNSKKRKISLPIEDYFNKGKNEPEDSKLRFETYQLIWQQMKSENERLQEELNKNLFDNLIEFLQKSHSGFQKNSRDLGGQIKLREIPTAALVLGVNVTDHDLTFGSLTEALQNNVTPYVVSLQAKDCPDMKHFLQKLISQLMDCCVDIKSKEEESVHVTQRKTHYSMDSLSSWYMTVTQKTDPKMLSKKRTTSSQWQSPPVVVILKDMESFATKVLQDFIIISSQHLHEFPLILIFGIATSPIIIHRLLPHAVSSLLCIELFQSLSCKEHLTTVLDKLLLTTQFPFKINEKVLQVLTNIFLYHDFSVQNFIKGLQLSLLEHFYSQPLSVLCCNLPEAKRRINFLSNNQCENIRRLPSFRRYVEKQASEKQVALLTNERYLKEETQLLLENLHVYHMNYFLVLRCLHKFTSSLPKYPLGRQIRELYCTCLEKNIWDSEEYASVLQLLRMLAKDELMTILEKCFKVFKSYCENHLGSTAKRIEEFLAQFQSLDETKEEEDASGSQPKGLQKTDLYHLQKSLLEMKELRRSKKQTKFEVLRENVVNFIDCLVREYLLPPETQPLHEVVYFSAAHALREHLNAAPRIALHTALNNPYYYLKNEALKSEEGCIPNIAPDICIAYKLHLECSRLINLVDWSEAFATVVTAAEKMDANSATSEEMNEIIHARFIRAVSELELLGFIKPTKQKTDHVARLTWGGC
# Chain of UniProt Q9BZM5 (Q9BZM5 whole entry): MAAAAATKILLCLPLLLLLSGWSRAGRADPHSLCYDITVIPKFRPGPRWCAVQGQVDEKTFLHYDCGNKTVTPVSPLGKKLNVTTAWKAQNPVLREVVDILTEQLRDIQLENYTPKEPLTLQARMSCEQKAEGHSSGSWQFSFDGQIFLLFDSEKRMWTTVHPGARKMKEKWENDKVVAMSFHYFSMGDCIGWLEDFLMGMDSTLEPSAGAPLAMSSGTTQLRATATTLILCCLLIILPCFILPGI
# Chain of UniProt Q9Y6V7 (Q9Y6V7 whole entry): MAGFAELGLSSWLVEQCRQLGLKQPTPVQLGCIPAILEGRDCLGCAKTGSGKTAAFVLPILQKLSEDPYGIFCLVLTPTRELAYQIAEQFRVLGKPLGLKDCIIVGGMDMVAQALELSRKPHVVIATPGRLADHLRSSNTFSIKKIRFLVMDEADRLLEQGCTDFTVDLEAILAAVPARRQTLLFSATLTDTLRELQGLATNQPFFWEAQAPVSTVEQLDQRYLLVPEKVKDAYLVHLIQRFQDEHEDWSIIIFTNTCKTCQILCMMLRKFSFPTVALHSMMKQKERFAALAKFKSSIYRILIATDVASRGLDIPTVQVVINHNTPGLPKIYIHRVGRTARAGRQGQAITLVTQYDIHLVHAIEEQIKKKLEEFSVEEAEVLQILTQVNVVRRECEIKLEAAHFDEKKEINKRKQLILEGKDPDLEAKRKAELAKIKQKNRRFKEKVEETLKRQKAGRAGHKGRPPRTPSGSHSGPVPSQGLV
# Chain of UniProt Q96HS1 (Q96HS1 whole entry): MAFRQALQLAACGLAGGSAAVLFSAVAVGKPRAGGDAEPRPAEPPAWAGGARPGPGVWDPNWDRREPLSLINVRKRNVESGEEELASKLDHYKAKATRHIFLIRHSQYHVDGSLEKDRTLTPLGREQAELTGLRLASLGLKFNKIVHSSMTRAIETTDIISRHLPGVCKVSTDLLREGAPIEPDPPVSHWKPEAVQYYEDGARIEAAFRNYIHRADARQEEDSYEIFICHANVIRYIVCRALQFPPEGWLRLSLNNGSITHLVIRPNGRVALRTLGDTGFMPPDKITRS
# Chain of UniProt Q9UJ83 (Q9UJ83 whole entry): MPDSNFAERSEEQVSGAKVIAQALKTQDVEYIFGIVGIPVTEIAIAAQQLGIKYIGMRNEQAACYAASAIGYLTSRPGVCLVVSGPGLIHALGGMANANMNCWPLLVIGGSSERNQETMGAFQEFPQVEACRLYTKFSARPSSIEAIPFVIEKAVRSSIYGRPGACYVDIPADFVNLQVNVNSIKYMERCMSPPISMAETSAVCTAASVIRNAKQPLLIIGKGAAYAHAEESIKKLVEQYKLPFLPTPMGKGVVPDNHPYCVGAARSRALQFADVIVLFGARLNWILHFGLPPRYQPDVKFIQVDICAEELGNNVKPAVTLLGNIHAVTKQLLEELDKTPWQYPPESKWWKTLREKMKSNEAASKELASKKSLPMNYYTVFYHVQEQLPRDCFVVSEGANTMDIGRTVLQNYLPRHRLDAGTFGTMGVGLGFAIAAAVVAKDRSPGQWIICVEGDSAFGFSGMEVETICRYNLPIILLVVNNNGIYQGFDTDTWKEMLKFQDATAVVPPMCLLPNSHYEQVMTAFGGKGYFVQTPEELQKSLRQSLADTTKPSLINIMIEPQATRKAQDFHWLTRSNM
# Chain of UniProt Q9P0P0 (Q9P0P0 whole entry): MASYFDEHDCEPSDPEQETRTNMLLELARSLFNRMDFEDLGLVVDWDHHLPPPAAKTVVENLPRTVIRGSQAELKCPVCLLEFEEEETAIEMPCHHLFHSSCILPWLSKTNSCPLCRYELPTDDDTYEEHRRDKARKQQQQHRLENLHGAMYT
# Chain of UniProt Q96I99 (Q96I99 whole entry): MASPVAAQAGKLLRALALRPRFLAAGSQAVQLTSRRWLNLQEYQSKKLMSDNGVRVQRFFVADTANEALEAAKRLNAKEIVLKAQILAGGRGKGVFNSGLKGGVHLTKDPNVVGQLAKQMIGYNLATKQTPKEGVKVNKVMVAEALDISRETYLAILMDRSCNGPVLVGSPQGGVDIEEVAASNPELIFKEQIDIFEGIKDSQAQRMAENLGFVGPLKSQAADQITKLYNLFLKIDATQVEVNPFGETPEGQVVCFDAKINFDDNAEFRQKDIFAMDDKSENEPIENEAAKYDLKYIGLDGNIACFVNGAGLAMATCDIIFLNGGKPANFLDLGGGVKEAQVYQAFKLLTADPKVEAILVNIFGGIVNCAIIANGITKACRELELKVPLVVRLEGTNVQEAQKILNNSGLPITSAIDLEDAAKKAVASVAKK
# Chain of UniProt Q9Y4P8 (Q9Y4P8 whole entry): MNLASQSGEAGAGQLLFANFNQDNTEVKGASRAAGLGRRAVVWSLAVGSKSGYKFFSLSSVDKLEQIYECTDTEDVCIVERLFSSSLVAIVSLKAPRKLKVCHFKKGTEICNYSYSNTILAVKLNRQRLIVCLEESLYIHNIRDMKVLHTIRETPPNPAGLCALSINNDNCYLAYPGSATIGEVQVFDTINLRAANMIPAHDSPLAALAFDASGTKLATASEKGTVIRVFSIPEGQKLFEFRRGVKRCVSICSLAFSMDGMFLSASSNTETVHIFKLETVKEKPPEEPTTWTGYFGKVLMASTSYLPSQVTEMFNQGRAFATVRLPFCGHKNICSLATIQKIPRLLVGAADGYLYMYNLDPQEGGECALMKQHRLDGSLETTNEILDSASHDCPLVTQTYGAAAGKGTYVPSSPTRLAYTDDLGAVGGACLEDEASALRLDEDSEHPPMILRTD
# Chain of UniProt Q9NX40 (Q9NX40 whole entry): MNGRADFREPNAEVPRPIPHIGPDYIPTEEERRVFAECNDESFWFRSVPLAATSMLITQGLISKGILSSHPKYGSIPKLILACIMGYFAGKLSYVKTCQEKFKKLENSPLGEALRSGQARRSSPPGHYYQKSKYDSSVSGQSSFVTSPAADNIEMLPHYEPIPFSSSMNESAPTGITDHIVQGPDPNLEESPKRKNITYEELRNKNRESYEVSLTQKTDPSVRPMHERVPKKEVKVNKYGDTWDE
# Chain of UniProt Q9NR28 (Q9NR28 whole entry): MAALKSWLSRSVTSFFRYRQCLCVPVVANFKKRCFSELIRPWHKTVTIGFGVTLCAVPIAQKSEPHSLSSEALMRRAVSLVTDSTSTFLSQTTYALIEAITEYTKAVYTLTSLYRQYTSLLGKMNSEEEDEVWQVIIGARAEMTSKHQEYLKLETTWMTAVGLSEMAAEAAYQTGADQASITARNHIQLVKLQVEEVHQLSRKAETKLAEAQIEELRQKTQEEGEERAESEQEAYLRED
# Chain of UniProt Q9NPF5 (Q9NPF5 whole entry): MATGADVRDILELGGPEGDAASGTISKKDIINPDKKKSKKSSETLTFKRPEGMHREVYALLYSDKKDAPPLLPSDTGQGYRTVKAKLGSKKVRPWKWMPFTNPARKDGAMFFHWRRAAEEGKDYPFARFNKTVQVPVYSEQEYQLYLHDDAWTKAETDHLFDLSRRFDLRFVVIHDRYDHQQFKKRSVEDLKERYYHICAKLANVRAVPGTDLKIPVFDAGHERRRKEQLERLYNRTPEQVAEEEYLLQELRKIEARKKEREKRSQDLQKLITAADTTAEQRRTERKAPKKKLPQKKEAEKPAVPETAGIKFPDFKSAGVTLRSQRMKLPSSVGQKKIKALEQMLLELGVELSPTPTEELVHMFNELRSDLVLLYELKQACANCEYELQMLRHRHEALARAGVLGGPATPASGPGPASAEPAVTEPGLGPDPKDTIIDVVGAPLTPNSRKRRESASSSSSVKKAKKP
Target,NP40-soluble protein abundance (concentration: 0.1mM),NP40-soluble protein abundance (concentration: 0.5mM),NP40-soluble protein abundance (concentration: 1mM),NP40-soluble protein abundance (concentration: 2mM),NP40-soluble protein abundance (concentration: 4mM),NP40-soluble protein abundance (concentration: 6mM),NP40-soluble protein abundance (concentration: 8mM),NP40-soluble protein abundance (concentration: 10mM)
UniProt Q96L91|Q96L91-2|Q96L91-3|Q96L91-5,1.03 ± 0.021,1.06 ± 0.04,1.12 ± 0.03,1.18 ± 0.061,1.24 ± 0.13,1.26 ± 0.14,1.32 ± 0.22,1.34 ± 0.23
DMAP1 (UniProt Q9NPF5),1.04 ± 0.056,1.06 ± 0.059,1.11 ± 0.079,1.17 ± 0.099,1.22 ± 0.12,1.24 ± 0.15,1.29 ± 0.2,1.26 ± 0.18
DDX49 (UniProt Q9Y6V7),1.02 ± 0.056,1.01 ± 0.047,1.03 ± 0.026,1.05 ± 0.072,1.12 ± 0.037,1.19 ± 0.022,1.26 ± 0.076,1.21 ± 0.077
UniProt Q9H3N1,0.957 ± 0.055,0.947 ± 0.043,0.935 ± 0.04,0.871 ± 0.062,0.858 ± 0.071,0.878 ± 0.091,0.885 ± 0.053,0.859 ± 0.065
UniProt Q9H8Y8|Q9H8Y8-3,0.893 ± 0.088,0.934 ± 0.09,0.911 ± 0.095,0.873 ± 0.087,0.836 ± 0.091,0.858 ± 0.059,0.884 ± 0.091,0.892 ± 0.12
PGAM5 (UniProt Q96HS1),1.03 ± 0.034,1.09 ± 0.073,1.18 ± 0.14,1.4 ± 0.26,1.67 ± 0.38,1.79 ± 0.45,1.86 ± 0.4,1.95 ± 0.47
JARID2 (UniProt Q92833),0.971 ± 0.078,1.07 ± 0.11,1.09 ± 0.088,1.08 ± 0.087,1.05 ± 0.04,1.05 ± 0.088,1.18 ± 0.04,1.15 ± 0.026
UniProt Q9UJ83|Q9UJ83-2|Q9UJ83-3,1.067 ± 0.0066,1.03 ± 0.11,0.98 ± 0.05,1.01 ± 0.11,0.987 ± 0.04,0.958 ± 0.08,0.926 ± 0.021,0.9129 ± 0.0074
SUCLG2 (UniProt Q96I99),0.959 ± 0.049,0.966 ± 0.053,0.933 ± 0.043,0.901 ± 0.06,0.889 ± 0.059,0.889 ± 0.052,0.886 ± 0.048,0.871 ± 0.068
OCIAD1 (UniProt Q9NX40),0.922 ± 0.025,0.9 ± 0.044,1.01 ± 0.016,0.982 ± 0.058,0.971 ± 0.072,0.956 ± 0.053,0.956 ± 0.034,0.974 ± 0.037
UniProt Q96B97|Q96B97-2,0.941 ± 0.12,0.938 ± 0.1,0.962 ± 0.1,0.943 ± 0.13,0.949 ± 0.1,0.935 ± 0.098,0.982 ± 0.11,0.966 ± 0.12
CHMP2B (UniProt Q9UQN3),0.905 ± 0.051,0.909 ± 0.092,0.989 ± 0.079,0.931 ± 0.15,0.938 ± 0.12,0.967 ± 0.14,0.953 ± 0.085,0.932 ± 0.11
UniProt Q9Y4P8|Q9Y4P8-4|Q9Y4P8-6,1.04 ± 0.11,1.01 ± 0.028,0.976 ± 0.11,0.961 ± 0.1,0.959 ± 0.1,0.959 ± 0.053,0.954 ± 0.042,0.896 ± 0.021
CORO2A (UniProt Q92828),1.08 ± 0.12,1.09 ± 0.11,1.11 ± 0.049,1.19 ± 0.047,1.31 ± 0.056,1.42 ± 0.075,1.42 ± 0.1,1.42 ± 0.058
RNF181 (UniProt Q9P0P0),0.961 ± 0.027,0.925 ± 0.028,1.05 ± 0.077,1.03 ± 0.045,1.01 ± 0.013,1.02 ± 0.05,1.04 ± 0.1,1.09 ± 0.075
UniProt Q9BVP2|Q9BVP2-2,1.31 ± 0.073,1.3 ± 0.094,1.34 ± 0.11,1.51 ± 0.19,1.68 ± 0.17,1.73 ± 0.13,1.77 ± 0.2,1.88 ± 0.072
AFG3L2 (UniProt Q9Y4W6),0.998 ± 0.016,0.996 ± 0.016,0.946 ± 0.024,0.969 ± 0.022,0.977 ± 0.022,0.987 ± 0.04,0.988 ± 0.02,0.938 ± 0.014
UniProt Q9BW83|Q9BW83-2,0.972 ± 0.019,1.05 ± 0.059,0.971 ± 0.02,0.958 ± 0.013,0.911 ± 0.036,0.95 ± 0.018,0.916 ± 0.016,0.944 ± 0.0068
UniProt Q9NR28|Q9NR28-2,0.964 ± 0.011,0.957 ± 0.055,0.972 ± 0.041,0.963 ± 0.075,0.976 ± 0.059,0.96 ± 0.068,0.94 ± 0.033,1.01 ± 0.035
ULBP2 (UniProt Q9BZM5),0.893 ± 0.085,0.86 ± 0.1,0.918 ± 0.073,0.884 ± 0.1,0.907 ± 0.098,0.89 ± 0.043,0.916 ± 0.1,0.925 ± 0.088
MED10 (UniProt Q9BTT4),1.01 ± 0.2,1.03 ± 0.098,0.973 ± 0.028,1.07 ± 0.11,0.95 ± 0.094,1.08 ± 0.05,0.968 ± 0.092,1.07 ± 0.038
DCUN1D5 (UniProt Q9BTE7),0.984 ± 0.048,0.929 ± 0.07,0.918 ± 0.076,0.916 ± 0.077,0.948 ± 0.027,0.883 ± 0.056,0.891 ± 0.069,0.883 ± 0.074
PUS7 (UniProt Q96PZ0),0.992 ± 0.013,0.992 ± 0.016,0.944 ± 0.046,0.944 ± 0.029,0.907 ± 0.053,0.917 ± 0.022,0.889 ± 0.038,0.892 ± 0.059
PSMG3 (UniProt Q9BT73),1.03 ± 0.027,1.09 ± 0.083,1.09 ± 0.058,1.07 ± 0.042,1.08 ± 0.054,0.999 ± 0.087,1.14 ± 0.087,1.04 ± 0.042
UniProt Q9BVI0|A0A0A0MT13|Q5JWZ0|Q5JXL1,1.11 ± 0.068,1.07 ± 0.12,1.19 ± 0.078,1.27 ± 0.057,1.52 ± 0.056,1.553 ± 0.012,1.77 ± 0.08,1.71 ± 0.071
UniProt Q9Y2A7|Q9Y2A7-2,0.9505 ± 0.0043,1.002 ± 0.0081,0.972 ± 0.055,0.982 ± 0.015,0.991 ± 0.034,0.9641 ± 0.0054,1.02 ± 0.026,0.973 ± 0.011
UniProt Q99828|Q99828-2,0.956 ± 0.08,0.981 ± 0.11,1.02 ± 0.081,1.02 ± 0.084,1.02 ± 0.092,1 ± 0.12,0.996 ± 0.11,0.911 ± 0.12
DNAJB11 (UniProt Q9UBS4),1.01 ± 0.027,1.02 ± 0.048,1.03 ± 0.059,1 ± 0.048,1.01 ± 0.051,1.02 ± 0.046,1.005 ± 0.0044,0.982 ± 0.029
UniProt Q9UBD5|Q9UBD5-2,0.981 ± 0.061,1.06 ± 0.076,0.957 ± 0.092,1.04 ± 0.049,0.998 ± 0.069,1.04 ± 0.04,1.02 ± 0.1,1.07 ± 0.018
